Several values for one entry are separate records, joined by “and”; a condition that tells them apart may be missing. Identical values can stand only once. Inconclusive results are not listed. Activity calls are given as the source filed them. Unless noted, calls come from the whole dose curve; as a rule, active = well fitted curve in the direction sought with a large enough effect; inconclusive = small, poorly fitted or top-dose-only effect, or another doubt; inactive = no such curve, though single readings can be large; an effect the other way counts as inactive or inconclusive.

Experiment [1] concerns the target Alpha-galactosidase A (Homo sapiens) (UniProt P06280). As to the kind of experiment: Counterscreen for Glucocerebrosidase Inhibitors: qHTS Assay for Human alpha-Galactosidase at pH 4.5 (AID 992). Note: 0% is about no effect. The note with it: purified enzyme, fluorogenic substrate; series mostly up to 76.9 µM. The procedure, abridged:
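Human enzyme (2 nM) with 80 uM 4-methylumbelliferyl alpha-D-galactopyranoside in 50 mM citric acid, 0.005% Tween-20, pH 4.5, 20 min at room temperature. Compounds 0.7 nM–77 uM; fluorescence Ex 365/Em 440 after pH 10 stop; AC50 from Hill fits.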

In experiment [2] the target is alpha-glucosidase (Oryza sativa, rice) (UniProt Q653V4). As to the kind of experiment: Counterscreen for Glucocerebrosidase Inhibitors: qHTS Assay for Rice alpha-Glucosidase at pH 5.0 (AID 997).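 Note: 0% = full activity with enzyme and -100% = basal without enzyme.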 The note with it: rice alpha-glucosidase enzyme activity; series mostly up to 76.9 µM. In a few lines: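 Rice alpha-glucosidase (4 nM final) with 400 uM 4-methylumbelliferyl-alpha-D-glucopyranoside in citrate buffer pH 5.0, 20 min at room temperature, stopped at pH 10; fluorescence 365/440 nm, compounds 0.7 nM–77 uM, AC50 from Hill fits.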
For orientation: The purpose of a counterscreen is to sort out artefacts and off-target activity.

Experiment [3] in a line: qHTS Assay for Lipid Storage Modulators (AID 1519; calls by dose curve; for activity change, negative = inhibition: % is set by controls: 0 for no effect and ±100 for the full control effect). The note with it: Drosophila S3 cells, BODIPY lipid droplet/cell ratio, laser cytometry, cells loaded with oleic acid. The procedure, abridged: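 Cells seeded at 5,000 per well were treated with compounds over a concentration series and loaded with oleic acid (400 uM, as added). Lipid droplet fluorescence (488 nm excitation, 500-530 nm channel) was read by laser-scanning cytometry and normalized to 20 uM Triacsin C.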
For orientation: In qHTS, concentration-response curves come from the screen itself.

The target in experiment [4] is DNA repair nuclease/redox regulator APEX1 (Homo sapiens) (UniProt P27695). As to the kind of experiment: qHTS Validation Assay for Inhibitors of the Human Apurinic/apyrimidinic Endonuclease 1 (APE1) (AID 1705;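 note: TAMRA fluorescence gain over two minutes as APE1 cuts a quenched THF abasic duplex; % is set by controls: 0 for no effect and ±100 for the full control effect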). The note with it: purified APE1 endonuclease activity, fluorescence, titration; series mostly up to 57.1 µM. In a few lines:
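Read-out: TAMRA fluorescence (525 nm ex, 598 nm em) from cleavage of a quenched THF abasic-site duplex, 50 nM final; activity taken as intensity change between third and first of three reads 60 s apart.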

Experiment [5] can be described thus: Counterscreen for APE1 Inhibitors: Fluorescent Dye Displacement Validation Assay (AID 1707).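 Note: plate controls were ThO with dsDNA and no compound for no effect and ThO without dsDNA for full effect.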 The note with it: fluorescent dye displacement from DNA; series mostly up to 57.1 µM. The procedure, abridged:
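Thiazole Orange (250 nM) bound to 50 nM TAMRA-labelled dsDNA with tetrahydrofuran abasic site; displacement by DNA-binding compounds lowers fluorescence. Buffer 50 mM Tris-HCl pH 7.5, 50 mM NaCl, 2 mM MgCl2, 0.01% Tween-20; endpoint read at 480/540 nm.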

Experiment [6] has as its target Endonuclease 4 (Escherichia coli (strain K12)) (UniProt P0A6C1). The experiment is described as follows: Counterscreen for APE1 Inhibitors: qHTS Validation Assay for Inhibitors of Endonuclease IV (AID 1708). Note: % is set by controls: 0 for no effect and ±100 for the full control effect. The note with it: E. coli endonuclease IV, DNA cleavage fluorescence; series mostly up to 57.1 µM. In a few lines:
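E. coli EndoIV at 2 nM final, preincubated 15 min at room temperature with compound, then 50 nM TAMRA/BHQ-2 THF abasic-site duplex added. Buffer: 50 mM Tris-HCl pH 7.5, 50 mM NaCl, 2 mM MgCl2, 1 mM DTT, 0.01% Tween-20. Kinetic fluorescence increase, third minus first read.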

A short description of experiment [7]: qHTS for differential inhibitors of proliferation of Plasmodium falciparum line GB4 (AID 1816).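 For activity change, negative = inhibition: 0% = vehicle DMSO and -100% = reference inhibitor.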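 Note: parasite growth measured after 72 h incubation.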 Note: potency is the fitted concentration of half-maximal effect. The note with it: Potency: Plasmodium falciparum GB4 proliferation inhibition; series mostly up to 28.7 µM.
Experiment [8] can be described thus: qHTS for differential inhibitors of proliferation of Plasmodium falciparum line 3D7 (AID 1876). Note: potency is the fitted concentration of half-maximal effect. The note with it: P. falciparum 3D7 proliferation inhibition; series mostly up to 28.7 µM.
Experiment [9] is described as follows: qHTS for differential inhibitors of proliferation of Plasmodium falciparum line D10 (AID 1877).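 For activity change, negative = inhibition: plate controls were vehicle wells for no effect and reference inhibitor wells for full effect.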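 Note: parasites grown with compound for 72 h before DNA staining.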 Note: potency is the fitted concentration of half-maximal effect. The note with it: series mostly up to 28.7 µM.
Experiment [10] in a line: qHTS for differential inhibitors of proliferation of Plasmodium falciparum line Dd2 (AID 1882).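 For activity change, negative = inhibition: plate controls were DMSO vehicle for no effect and 0.29 µM artemisinin for full effect.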 Note: nearly all actives have a fitted effect of over 65% in size. Note: potency is the fitted concentration of half-maximal effect. The note with it: Potency: Plasmodium falciparum Dd2 proliferation inhibition; series mostly up to 28.7 µM. In a few lines: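 Dd2-infected erythrocytes (0.3% parasitemia, 2.5% hematocrit final) incubated with compound 72 h at 37 C, 5% CO2; lysed with saponin/Triton buffer containing SYBR Green I, incubated overnight in the dark, then read by fluorescence (485/535 nm). Normalized to 0.29 uM artemisinin and DMSO.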

Experiment [11] can be described thus: qHTS for differential inhibitors of proliferation of Plasmodium falciparum line W2 (AID 1883).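 For activity change, negative = inhibition: 0% = vehicle wells and -100% = control inhibitor wells.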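 Note: parasites grown with compound for 72 h before lysis and staining.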 Note: potency is the fitted concentration of half-maximal effect. The note with it: Potency: Plasmodium falciparum W2 proliferation inhibition; series mostly up to 28.7 µM.
Experiment [12] can be described thus: qHTS for differential inhibitors of proliferation of Plasmodium falciparum line 7G8 (AID 1815).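 For activity change, negative = inhibition: plate controls were vehicle wells for no effect and reference inhibitor wells for full effect.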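 Note: parasite growth measured after three days of incubation.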 Note: potency is the fitted concentration of half-maximal effect. The note with it: Plasmodium falciparum 7G8 proliferation inhibition; series mostly up to 28.7 µM.
Experiment [13] can be described thus: Cell Viability - LYMP2-014 (AID 983).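 Note: cells exposed to compound for 24 h at 37 °C; plate controls were DMSO only for no effect and 92 µM tetraoctylammonium bromide for full effect; nearly all actives have a fitted effect of over 50% in size.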 The note with it: LYMP2-014 lymphoblastoid cells, viability qHTS; series mostly up to 92.2 µM. The procedure, abridged:
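Luminescent ATP signal (CellTiter-Glo, 30 min at room temperature) serves as the viability read-out after 24 hr compound exposure at 37 C. Cells were seeded at 2500 per well and settled 5 hr beforehand.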

The nature of experiment [14]: Cell Viability - LYMP2-016 (AID 984).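 Note: cells exposed to compound for 24 hours at 37 °C; % is set by controls: 0 for no effect and ±100 for the full control effect; nearly all actives have a fitted effect of over 55% in size.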 The note with it: LYMP2-016 lymphoblastoid cell viability, qHTS; series mostly up to 92.2 µM. The procedure, abridged: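 qHTS, 1536-well: 2500 LYMP2-016 cells/well, 5 hr 37 C, compound added, 24 hr 37 C, CellTiter-Glo 30 min RT, luminescence. Tetraoctylammonium bromide positive control. AC50 via Hill fit.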
Experiment [15] is described as follows: Cell Viability - LYMP2-018 (AID 985).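 Note: plate controls were DMSO only for no effect and tetraoctylammonium bromide at 92 µM for full effect; nearly all actives have a fitted effect of over 50% in size.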 The note with it: LYMP2-018 lymphoblastoid cells, viability (qHTS); series mostly up to 92.2 µM. The procedure, abridged:
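Luminescent ATP signal (CellTiter-Glo, read after 30 min at room temperature) reports viable cells after 24 hr compound treatment at 37 C. Concentration-response data were fitted to the standard Hill equation for AC50.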

Experiment [16] in a line: Cell Viability - LYMP2-022 (AID 987).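 Note: 0% = DMSO alone and full effect = tetraoctylammonium bromide at 92 µM; nearly all actives have a fitted effect of over 55% in size.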 The note with it: LYMP2-022 lymphoblastoid cell viability; series mostly up to 92.2 µM. In a few lines:
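qHTS: human lymphoblastoid cells 2500/well; 5 hr 37 C; cpd added; 24 hr 37 C; CellTiter-Glo, 30 min RT; luminescence. AC50 via Hill fit; tetraoctylammonium bromide positive ctrl.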

A short description of experiment [17]: Cell Viability - LYMP2-026 (AID 989).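 Note: cells exposed to compound for 24 h at 37 °C; % is set by controls: 0 for no effect and ±100 for the full control effect; nearly all actives have a fitted effect of over 50% in size.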 The note with it: LYMP2-026 lymphoblastoid cell viability, qHTS; series mostly up to 92.2 µM. The procedure, abridged: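 Luminescent ATP signal (CellTiter-Glo, 30 min room temperature) measures viable lymphoblastoid cells after 24 hr compound treatment at 37 C. Decreased ATP reflects acute toxicity; AC50 values come from Hill-equation modeling.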

The nature of experiment [18]: Cell Viability - LYMP1-002 - Assay at 24 hr (AID 993). Note: % is set by controls: 0 for no effect and ±100 for the full control effect. The note with it: LYMP1-002 lymphoblastoid cells viability; series mostly up to 92.2 µM. In a few lines:
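Cells plated 2500/well, 5 hr 37 C; compounds added, 24 hr 37 C; CellTiter-Glo added, 30 min RT; luminescence read. Tetraoctylammonium bromide positive control. Hill-equation AC50.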

A short description of experiment [19]: Cell Viability - LYMP1-002 - Assay at 40 hr (AID 994).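 Note: 0% = DMSO only and full inhibition = 92 µM tetraoctylammonium bromide; nearly all actives have a fitted effect of over 60% in size.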 The note with it: LYMP1-002 lymphoblastoid cell viability; series mostly up to 92.2 µM. In a few lines: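 Luminescent ATP signal served as the viability readout, with decreases taken as toxicity. Cells were treated with compounds across a concentration range for 40 hours at 37 C, and AC50 values came from standard Hill modeling.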

Where [20] appears, read: measured here: cell count channel max response.
Where [21] appears, read: measured here: lipid channel max response.

Alpha-galactosidase A (Homo sapiens), sequence (P06280 whole entry, looked up): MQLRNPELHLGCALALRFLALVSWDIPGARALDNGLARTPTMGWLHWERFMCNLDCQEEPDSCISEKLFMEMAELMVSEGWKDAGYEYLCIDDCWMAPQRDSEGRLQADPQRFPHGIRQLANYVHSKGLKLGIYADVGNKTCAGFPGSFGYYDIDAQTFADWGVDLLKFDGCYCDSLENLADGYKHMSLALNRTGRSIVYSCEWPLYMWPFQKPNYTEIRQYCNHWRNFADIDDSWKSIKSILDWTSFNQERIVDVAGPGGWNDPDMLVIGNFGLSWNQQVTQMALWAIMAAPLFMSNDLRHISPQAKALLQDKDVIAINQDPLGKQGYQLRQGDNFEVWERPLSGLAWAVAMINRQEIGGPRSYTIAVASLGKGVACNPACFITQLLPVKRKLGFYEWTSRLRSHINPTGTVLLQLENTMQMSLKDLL
DNA repair nuclease/redox regulator APEX1 (Homo sapiens), sequence (P27695 whole entry, looked up): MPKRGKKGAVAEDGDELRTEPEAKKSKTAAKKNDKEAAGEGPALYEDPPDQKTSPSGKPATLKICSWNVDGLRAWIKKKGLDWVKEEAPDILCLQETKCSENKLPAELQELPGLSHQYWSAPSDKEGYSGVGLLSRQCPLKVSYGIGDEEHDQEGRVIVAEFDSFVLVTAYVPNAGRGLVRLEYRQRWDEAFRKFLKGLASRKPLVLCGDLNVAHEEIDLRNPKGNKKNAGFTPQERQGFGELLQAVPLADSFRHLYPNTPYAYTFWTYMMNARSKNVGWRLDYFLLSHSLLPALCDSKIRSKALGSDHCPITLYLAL

For the compound `CN(C)CCN(Cc1cccs1)c1ccccn1`, the compound was classed as inactive in [1], in experiment [2] and in [5]. The activity change, negative = inhibition in experiment [3] (at 25.7 µM (top of the series)) was 0.542% (inactive); in experiment [3] (at 57.5 µM (top of the series)), 3.3% (inactive). Further, the max response in [3] (setting [20]) is 2.28% and 15.7%; in experiment [3] (setting [21]), 3.57% and 22%. For the same compound, the Potency entry in [4], in experiment [6], in [8] and in experiment [9] was “inactive” each time. For the same compound, the Potency is 5.62 µM (active) in experiment [7], 7.08 µM (active) in [10] and 3.16 µM (active) in experiment [11].

Regarding `NCCCNCCSP(=O)(O)O`, the result in experiment [1], in [2] and in experiment [5] was inactive. Also, the activity change, negative = inhibition in experiment [3] (at 57.5 µM (top of the series)) is 2.83% (inactive). Besides, the values for the max response in experiment [3] (setting [20]) and in experiment [3] (setting [21]) were 11.3% and 15.5%, respectively. Besides, the Potency result in experiment [4], in experiment [6], in [12], in experiment [7], in experiment [8] and in [9] was “inactive” each time. The Potency result in [10] and in experiment [11] was “inactive” in each case.

On to `CCN(CC)CCNC(=O)c1ccc(NC(C)=O)cc1`, for which the outcome in experiment [1] and in [2] was inactive. In experiment [3] (at 57.5 µM (top of the series)), the activity change, negative = inhibition is 5.92% (inactive) and 1.04% (inactive). Further, the max response was -2.69% and -11.3% in experiment [3] (setting [20]); 6.2% and -12.1% in experiment [3] (setting [21]). Also, the Potency result in experiment [4], in experiment [6], in [12], in experiment [7], in experiment [8] and in experiment [9] was “inactive” each time. The Potency entry in experiment [10] and in [11] was “inactive” each time.

In the case of `Cc1ccc(=O)n(-c2ccccc2)c1`, the compound was called inactive in [1] and in experiment [2]. Also, the activity change, negative = inhibition in experiment [3] (at 57.5 µM (top of the series)) was 1.81% (inactive). In addition, the max response came to 6.64% in [3] (setting [20]) and 9.28% in [3] (setting [21]). Further, the Potency result in [4], in experiment [6], in experiment [12], in experiment [7], in [8] and in experiment [9] was “inactive” each time. In addition, the Potency result in experiment [10] and in [11] was “inactive” in each case.

With `CN=C(NC#N)NCCSCc1nc[nH]c1C`, the compound was called inactive in [13], in experiment [14], in experiment [17], in [1], in experiment [18] and in experiment [2]. Further, the call in [5] was inactive. The Potency entry in experiment [15], in experiment [16], in experiment [19], in [6], in experiment [7] and in [8] was “inactive” each time. Besides, the Potency entry in [9] and in [10] was “inactive” throughout. For the same compound, the activity change, negative = inhibition in experiment [3] (at 57.5 µM (top of the series)) was 0.49% (inactive) and 5% (inactive). The max response in experiment [3] (setting [20]) was 19.1% and 8.99%; in experiment [3] (setting [21]), 19.5% and 21.3%.

In the case of `OCCN1CCN(CCCN2c3ccccc3C=Cc3ccccc32)CC1`, the compound was called inactive in experiment [1] and in experiment [2]. Moreover, the activity change, negative = inhibition in experiment [3] (at 57.5 µM (top of the series)) was -1.21% (inactive). Moreover, the max response in experiment [3] (setting [20]) and in experiment [3] (setting [21]) was 45.9% each time. Further, the Potency entry in [4] and in experiment [6] was “inactive” throughout. For the same compound, the Potency in [12] is 3.16 µM (active) and 3.98 µM (active); in experiment [7] it was 5.01 µM (active) and 4.47 µM (active); in experiment [8], 11.2 µM (active) and 8.91 µM (active); in experiment [9], 10 µM (active); in [10], 5.62 µM (active) and 7.94 µM (active); in experiment [11], 2.51 µM (active) and 2.24 µM (active).

Consider `O=C(O)CN(CCOCCOCCN(CC(=O)O)CC(=O)O)CC(=O)O`, for which the result in [1], in experiment [2] and in experiment [5] was inactive. In addition, the activity change, negative = inhibition in experiment [3] (at 57.5 µM (top of the series)) was 0.929% (inactive). Moreover, the max response in experiment [3] (setting [20]) was -9.11%; in experiment [3] (setting [21]), -9.56%. The Potency result in experiment [4], in [12], in experiment [7], in [8], in experiment [9] and in experiment [10] was “inactive” throughout. In addition, in experiment [11], the Potency entry is “inactive”.

On to `CCNC(=O)N1CCN(CCCC(c2ccc(F)cc2)c2ccc(F)cc2)CC1`, for which the compound was classed as inactive in experiment [1] and in experiment [2]. Further, the activity change, negative = inhibition in experiment [3] (at 57.5 µM (top of the series)) is -0.161% (inactive). For the same compound, the max response in experiment [3] (setting [20]) was -45.7%; in experiment [3] (setting [21]) it was -48.7%. The Potency result in [4] was “inactive”. The Potency in [12] is 1.58 µM (active); in experiment [7], 1.12 µM (active); in experiment [8], 891 nM (active); in [9], 2.51 µM (active); in experiment [10], 3.16 µM (active); in experiment [11], 0.282 µM (active).

(Values after PubChem BioAssay (NCATS).)
